# Data: PubChem BioAssay (NCI)
# About 83,000 compounds went through this panel and 20% of them were active in at least one assay; those are over-represented in the sample as a whole.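 Plates (96-well) were seeded with cells, treated with compound at one concentration, and incubated for 48 hours before percent growth was determined.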 A number with no mark means an inactive call. Activity calls are given as the source filed them. Rule for the calls: active = growth percent below 10; inactive = the rest.
# Key:
# Test in all cases: NCI-60 one-dose screen, 48 h (100 = growth as untreated, 0 = no growth, -100 = all killed)
# Details in all cases: 10 µM unless noted
# [1] = system: NCI-H23 lung
# [2] = system: NCI-H226 lung
# [3] = system: NCI-H322M lung
# [4] = system: HOP-62 NSCLC
# [5] = system: NCI-H460 lung
# [6] = system: HOP-92 NSCLC
# [7] = system: NCI-H522 lung
# [8] = system: A549/ATCC NSCLC
# [9] = system: 786-0 renal
# [10] = system: COLO 205 colon
Compound,growth [1],growth [2] [%],growth [3],growth [4] [%],growth [5],growth [6],growth [7],growth [8],growth [9],growth [10]
CCC(c1cccc(Br)c1)C(C(=O)O)c1ccc(OC)cc1 (stereo not given),102%,108,111%,96.1,107%,93.6%,91.5%,102%,104%,120%
COc1ccc(-c2cn[nH]c2-c2cc(OC)c3c(c2)OCCO3)cc1,25.6%,57.1,50.7%,24,4.65% (active),46.6%,-22.8% (active),30%,33%,-59.5% (active)
CCOC(=O)/C=C\C(=O)NC(N)=O,102%,96.9,104%,87.8,110%,94.5%,90.3%,77.8%,103%,115%
C#CCN1C(=O)/C(=c2\sc3n(c2=O)NC2C(N=3)N(CC)C(=O)N2CC)c2ccccc21 (stereo not given),54.1%,87.4,95.8%,80.9,99.2%,76.4%,52.4%,85.6%,61.2%,37.1%
COc1ccc(-c2nc3sccn3c2-c2ccnc(NCCCNS(=O)(=O)c3ccc4ccccc4c3)n2)cc1,64.3%,62,93.1%,134,75.9%,104%,62.4%,76.1%,67.6%,57.6%
COc1cccc(C2CC(=O)Nc3c2c(C)nn3-c2nc3ccccc3[nH]2)c1OC (stereo not given),50.5%,55.1,60%,57.4,50.2%,85.4%,87.8%,34.4%,91.7%,98.1%
COC12CC(=O)C(C(C)=O)=C(O)C1(C)c1c(O)c(C)c(O)c(C(C)=O)c1O2 (stereo not given),50.5%,81.2,71.4%,86,55.1%,46%,70.1%,64.8%,60.8%,99.8%
O=C(N/N=C/c1c(Cl)cccc1Cl)c1ccccc1Nc1ccnc(C(F)(F)F)c1,46%,65.2,58.6%,67.2,36.1%,71.5%,52.6%,49.2%,75%,94.7%
CCC(=O)Nc1ccccc1C#C/C=C\C#Cc1ccccc1SC,79.9%,76.4,101%,66.5,28.6%,48.1%,84.4%,62.4%,87.7%,66.2%
CCn1cc(C(=O)O)c(=O)c2cc(F)c(N3CCN(S(=O)(=O)c4ccc(OC)c(OC)c4)CC3)cc21,99.6%,95.9,102%,100,108%,91.5%,90.6%,105%,99.5%,99.3%
COc1ccc(C(=O)/C=C/c2cccc([N+](=O)[O-])c2)c(OC)c1,32.6%,49.2,66%,26.1,1.68% (active),67.5%,7.28% (active),27.6%,-7.25% (active),60.2%
C#CCC1(c2ccc(F)c(F)c2)NS(=O)(=O)c2ccccc21 (stereo not given),98.1%,103,90.5%,86.2,108%,106%,65.5%,76.9%,101%,110%
CC(=O)c1cc(C(=O)c2ccc3c(c2)Sc2ccccc2N3)c2cc(C)ccn12,16.5%,56.6,35.1%,21.1,1.02% (active),42.6%,-47.9% (active),14.5%,9.68% (active),-62.2% (active)
COc1cc(OC)c(C(=O)/C=C/c2ccc(C#N)cc2)c(OC)c1,20.1%,28.9,17.3%,13.6,-3.34% (active),12.8%,-5.25% (active),7.11% (active),10.6%,9.97% (active)
O=S(=O)(NCCCNc1cc(-c2cn(-c3ccccc3)nc2-c2cccc(O)c2)ccn1)c1cccc2ccccc12,44.9%,38.7,44.3%,47.3,18%,11.8%,44.5%,35.8%,-9.71% (active),-65.5% (active)
O=C1Nc2ccc(Br)cc2C1=N/C=c1\[nH]c(=O)/c(=C/c2ccc(Cl)cc2)s1,97.8%,98.3,93.2%,84.1,101%,83.2%,89.3%,85.3%,90.6%,102%
Cc1ccc2nc(-c3c(CCCO)noc3N)[nH]c(=O)c2c1,130%,99.9,89.6%,103,108%,65.7%,103%,101%,98.6%,121%
CCCCCCCC/C=C\CCCCCCCCOc1ccccc1CCOP(=O)(O)OCC[N+](C)(C)C,90.2%,95.6,106%,42.1,9.07% (active),30.3%,39.4%,48.9%,82.4%,58.4%
COc1ncc(-c2ccc3ncnc(Nc4cccc(Cl)c4)c3c2)cc1NS(=O)(=O)C1CC1,54.2%,24.1,-5.8% (active),43.9,28.3%,-7.31% (active),12.2%,26.3%,62.6%,31.4%
Cc1nn(-c2ccc(Cl)cc2)c(=O)n1CCOc1ccccc1Cl,91.6%,103,111%,75.2,87.2%,78.4%,116%,89.9%,93.7%,101%
C=CCn1c(C)nc2ccc(Nc3nc(Nc4ccc(F)cc4)nc4ccccc34)cc21,56%,85.4,85.5%,75.9,63.4%,-0.386% (active),57.9%,52.1%,76.7%,43.7%
Nc1nc(-c2ccccc2)cs1,111%,93.3,109%,97,109%,101%,102%,95.6%,105%,108%
COc1cc(OC)c(C(=O)/C=C/c2cccc(C(F)(F)F)c2)c(OC)c1,5.06% (active),25.1,13.2%,18.7,-1.87% (active),2.76% (active),-31.8% (active),6.1% (active),13.4%,12.9%
CC(C(=O)n1cc(-c2ccccc2)c(-c2ccccc2)c1)c1ccccc1 (stereo not given),101%,104,110%,95.4,104%,90.5%,102%,88.7%,98%,122%
Clc1nc2ccccc2nc1CI,86%,68.2,89.9%,105,108%,90.9%,3.79% (active),117%,101%,120%
O=S(=O)(NCCCNc1cc(-c2cn(-c3ccccc3)nc2-c2cccc(O)c2)ccn1)c1cccc(F)c1,58.6%,46.4,57.9%,66.7,35.6%,26%,44.4%,37%,13.1%,-55.9% (active)
O=[N+]([O-])c1c(S(=O)(=O)O)cc2cc(S(=O)(=O)O)ccc2c1[N+](=O)[O-],90.6%,108,92.6%,109,105%,103%,86.1%,98.9%,103%,117%
